Screens as filed in PubChem BioAssay.
hgDAF-12 ag – H. glycines DAF-12 receptor agonists, primary screen, cell-based, luminescence, HEK293, GAL4 fusion, UAS-luciferase; Nuclear hormone receptor DAF-12 (Heterodera glycines), GAL4 fusion; HEK293 GAL4-hgDAF12 UAS-luciferase reporter, agonist luminescence; normalized to butyrate control; activation, % at 6.8 µM; 370,000 tested, 1.8% active;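 active = activation above a cutoff set at the mean of all screened compounds plus 3 SD, cut at about 10% in these data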;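 also: 0% = DMSO wells and 100% = sodium butyrate wells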
hcDAF12 agonist – H. contortus DAF-12 nuclear receptor activators, primary screen, cell-based, luminescence, HEK293, lit1-tk-luc reporter; HEK293 hcDAF-12 lit1-tk-luc reporter; 0% DMSO, 100% Δ7-dafachronic acid; activation, % at 6.8 µM; 370,000 tested, 1.4% active; AID 652067, 2013;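 active = activation above the mean of all tested compounds plus 3 SD, cut at about 5.5% in these data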;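 also: 100% = response to 3 µM Δ7-dafachronic acid high control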
AHR act – AHR activators, primary screen, cell-based, luminescence, luciferase reporter, human. Aryl hydrocarbon receptor (Homo sapiens), P35869. AHR-responsive luciferase reporter cells. activation, % at 5 µM. 320,000 tested, 2.5% active; in the data active = activation above about 47%;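 also: 0% = vehicle wells and 100% = reference agonist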
ssDAF-12 act – S. stercoralis DAF-12 nuclear receptor activators, primary screen, cell-based, luminescence, HEK293, GRIP1 co-expression, lit1-tk-luc; Nuclear hormone receptor DAF-12 (Strongyloides stercoralis); HEK293 ssDAF-12/GRIP1 lit1-tk-luc reporter; % of 3 µM dafachronic acid response; activation, % at 6.8 µM; 370,000 tested, 1% active;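 active = activation above the mean over all tested compounds plus 3 SD, cut at about 0.9% in these data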;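 also: 0% = DMSO-only wells and 100% = 3 µM delta7-dafachronic acid wells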
DAX1 inh-1 – DAX1 (NR0B1) inhibitors, primary screen, cell-based, HEK293, Gal4-DAX1, luciferase luminescence; Nuclear receptor subfamily 0 group B member 1 (Homo sapiens), P51843; HEK293 Gal4-DAX1 luciferase reporter; inhibition, % at 6.75 µM; 340,000 tested, 0.99% active; AID 504766, 2011;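 active = inhibition above the mean over all tested compounds plus 3 SD, cut at about 4.2% in these data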;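 also: 0% = DAX1-transfected cells with DMSO and 100% = empty-vector control cells with DMSO; inhibition shows as a rise in luminescence from relieved DAX1 repression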
Target sequence (P51843 207-470 limits assumed): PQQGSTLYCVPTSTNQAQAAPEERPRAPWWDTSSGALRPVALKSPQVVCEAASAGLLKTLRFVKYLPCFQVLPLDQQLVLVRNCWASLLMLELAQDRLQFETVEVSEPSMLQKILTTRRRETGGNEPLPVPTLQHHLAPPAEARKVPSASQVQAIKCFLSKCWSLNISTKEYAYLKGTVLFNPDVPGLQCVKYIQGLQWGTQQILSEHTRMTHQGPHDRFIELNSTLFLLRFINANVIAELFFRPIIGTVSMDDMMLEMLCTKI
DAX1 inh-2 – DAX1 (NR0B1) inhibitors on StAR promoter, primary screen, cell-based, luminescence, SF-1 (NR5A1), full-length DAX-1; inhibition, % at 6.8 µM; 370,000 tested, 1.1% active; HEK293T StAR-luciferase reporter, SF-1/DAX-1 repression relief; AID 652010, 2013;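 active = inhibition above the mean over all tested compounds plus 3 SD, cut at about 3.6% in these data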;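 also: 0% = DAX-1 cells with DMSO and 100% = cells lacking DAX-1 with DMSO; higher inhibition means more luminescence from relief of DAX-1 repression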
DAX1 inh confirm – DAX1 (NR0B1) inhibitors relieving SF-1 repression, confirmation, cell-based, luminescence, HEK293T, full-length DAX-1, SF-1 activated StAR promoter | shares compounds with DAX1 inh-2 | HEK293T StAR-promoter luciferase reporter, SF-1/DAX-1 repression | inhibition, % at 6.8 µM | 2,400 tested, 87% active | AID 652134, 2013;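 active = inhibition above the average of every tested compound plus 3 SD, cut at about 3.8% in these data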;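 also: 0% = DAX-1 cells with DMSO and 100% = no DAX-1 control cells with DMSO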
SF1 AF2mut Luc – StAR reporter signal changes without DAX1, counter-screen for DAX1 inhibitor project, cell-based, luminescence, AF-2 mutant SF-1, transactivation. shares compounds with DAX1 inh-2. HEK293 StAR-luciferase, SF-1 AF2 mutant. inhibition, % at 6.8 µM. 2,400 tested, 78% active. AID 652136, 2013;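 active = inhibition above the mean of all tested compounds plus 3 SD, cut at about 3% in these data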;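 also: 0% = DAX-1 transfected cells with DMSO and 100% = cells without DAX-1 with DMSO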
* hit, by the source's call; x = not tested or not shown. An excerpt weighted towards active compounds, which were near 5.7% of everything screened.

SMILES	hgDAF-12 ag	hcDAF12 agonist	AHR act	ssDAF-12 act	DAX1 inh-1	DAX1 inh-2	DAX1 inh confirm	SF1 AF2mut Luc
C/C(=N/NC(=O)c1ccncc1)c1ccc(NC(=O)c2ccc(Cl)cc2Cl)cc1	6	2	8	0	2	5.3*	3	0
CCc1ccccc1N=Cc1c(C)c(C#N)c2[nH]c3ccccc3n2c1=O	2	2	x	-1	-1	0	x	x
CCn1c2ccccc2c2nnc(SCC(N)=O)nc21	-1	-2	-2	-1	1	0	x	x
C/C(=N\Nc1ccc(C(=O)O)cc1)c1ccc(-n2ccnc2)cc1	12*	3	27	-1	-1	6.8*	8.3*	5.3*
CC(=O)Nc1ccc(S(=O)(=O)n2nc(C)cc2C)cc1	1	2	1	-1	2	0	x	x
CN(C(=O)C1CCC(=O)N(Cc2cccc(F)c2)C1)C1CCCCC1 (centres undefined)	8	0	8	1	2	5.2*	4.0*	2
CCN1CCN(Cc2ccc(NC(=O)Nc3ccccc3Cl)cc2)CC1	11*	3	-3	0	4.6*	5.4*	11*	8.6*
O=C(Nc1ccc(C(O)(C(F)(F)F)C(F)(F)F)cc1)c1ccc(Cl)c([N+](=O)[O-])c1	4	-2	8	-1	-1	-1	x	x
COc1ccc(C2=NN3C(C2)c2ccccc2OC3c2cccs2)cc1 (centres undefined)	23*	7.9*	2	0	2	4.5*	12*	7.6*
O=S(=O)(NCC1CCCO1)c1ccc(Cl)c2ccccc12 (centres undefined)	-1	-2	x	-1	1	0	x	x
Cc1c(C(=O)NC2CCCc3ccccc32)oc2ccc(S(=O)(=O)N3CCCC3)cc12 (centres undefined)	0	-1	2	-1	0	0	x	x
CC(C)CC(c1nc2ccccc2[nH]1)n1c(-c2ccccc2Br)nc2ccccc21 (centres undefined)	0	2	x	-1	x	-2	x	x
CN(C)/C=C(\C(=O)c1ccccc1)c1nnnn1-c1ccc(F)cc1	-1	0	2	-1	1	0	x	x
O=C(Nc1ccc2c(c1)OCO2)c1ccccn1	11*	2	22	0	1	8.8*	9.9*	7.1*
CCC/C(C)=C/c1ccc(CC)cn1	3	-1	x	-1	0	0	x	x
C/C(=N\NC(=O)c1nn(C)c(C)c1Br)c1ccc(NC(=O)C2CCCC2)cc1	12*	4	x	0	2	8.9*	2	-1
Cc1nc2ccc(Oc3ccccc3)cc2s1	2	2	-4	-1	3	0	x	x
CCOC(=O)c1sc(=NC(=O)c2ccc(F)cc2)n(C)c1C	7	6.0*	6	0	1	6.8*	15*	7.4*
CCN(CC)S(=O)(=O)c1ccc(N2CCOCC2)c(NC(=O)c2ccc3ccccc3c2)c1	0	-1	2	-1	0	-1	x	x
O=C(Nc1c(C(=O)N2CCC(N3CCCCC3)CC2)oc2ccccc12)c1ccc(F)cc1	0	-2	-6	-1	0	8.1*	7.6*	3
